From PubChem BioAssay
Inconclusive results are not listed. The source made the active and inactive calls.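 How the source made its calls, unless noted: active means viability at or below 10% of carrier control in both of two separate runs; inconclusive means viability at or below 10% in only one of the two runs; inactive means the rest.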

Key:
[1] = Her2 expression decrease, cell viability multiplex – SKBR3 breast tumor cells, AlphaScreen, ATP viability, primary screen (AID 461;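 active means Her2 level under about 52% in both replicate screens, with viability over 70% of control, limit read from the data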;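 on Her2 level: lower value means less Her2 protein in the cells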;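 on viability: percent of carrier control wells set as 100% viability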); settings: SKBR3 Her2 protein level, 18-24 h, measured here: SKBR3 viability, ATP luminescence, at 10 µM
[2] = biological target: Receptor tyrosine-protein kinase erbB-2 (Homo sapiens) (UniProt P04626); assay: as above; settings: 18-24 h, at 10 µM, stronger effect = lower value
Chain of Receptor tyrosine-protein kinase erbB-2 (Homo sapiens) (P04626 whole entry, looked up): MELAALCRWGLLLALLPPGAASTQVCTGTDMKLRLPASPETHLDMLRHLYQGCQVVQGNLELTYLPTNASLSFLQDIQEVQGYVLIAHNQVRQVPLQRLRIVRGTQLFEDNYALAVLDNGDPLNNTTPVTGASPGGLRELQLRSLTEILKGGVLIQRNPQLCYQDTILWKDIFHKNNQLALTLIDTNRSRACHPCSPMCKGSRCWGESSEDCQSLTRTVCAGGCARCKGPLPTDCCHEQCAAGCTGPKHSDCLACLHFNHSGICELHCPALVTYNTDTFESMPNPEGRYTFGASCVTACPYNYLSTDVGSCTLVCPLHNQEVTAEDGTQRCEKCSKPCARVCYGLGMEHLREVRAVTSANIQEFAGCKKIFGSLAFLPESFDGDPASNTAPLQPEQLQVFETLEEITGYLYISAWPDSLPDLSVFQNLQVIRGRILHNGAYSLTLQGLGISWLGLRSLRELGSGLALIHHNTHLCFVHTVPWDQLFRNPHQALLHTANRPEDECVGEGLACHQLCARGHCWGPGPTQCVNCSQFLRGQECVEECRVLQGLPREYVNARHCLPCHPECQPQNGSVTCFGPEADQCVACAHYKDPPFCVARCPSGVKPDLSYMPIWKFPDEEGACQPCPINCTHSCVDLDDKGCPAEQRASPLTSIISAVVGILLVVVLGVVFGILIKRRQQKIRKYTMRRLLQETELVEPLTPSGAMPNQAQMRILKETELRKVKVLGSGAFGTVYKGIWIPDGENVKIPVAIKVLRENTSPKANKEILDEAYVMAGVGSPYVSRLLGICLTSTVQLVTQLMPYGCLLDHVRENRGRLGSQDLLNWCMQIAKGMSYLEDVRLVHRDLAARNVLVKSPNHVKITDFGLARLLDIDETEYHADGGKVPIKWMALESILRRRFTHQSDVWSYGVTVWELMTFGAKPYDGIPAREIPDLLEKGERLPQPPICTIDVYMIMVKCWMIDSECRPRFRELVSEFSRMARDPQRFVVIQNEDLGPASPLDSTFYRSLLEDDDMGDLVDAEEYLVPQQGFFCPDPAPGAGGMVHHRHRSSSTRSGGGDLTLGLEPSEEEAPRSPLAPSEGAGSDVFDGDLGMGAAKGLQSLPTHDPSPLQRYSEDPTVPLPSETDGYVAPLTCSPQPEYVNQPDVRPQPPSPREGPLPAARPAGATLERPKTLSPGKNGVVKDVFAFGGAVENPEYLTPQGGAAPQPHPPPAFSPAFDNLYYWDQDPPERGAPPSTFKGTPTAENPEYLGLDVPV

[3] = reduced viability of SK-BR-3 breast cancer cells – cell-based, 24 h, human, pilot screen (AID 572); settings: SK-BR-3 viability, CellTiter-Glo luminescence, at 10 µM, stronger effect = lower value;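 further: compound exposure lasted between 18 and 24 h rather than exactly 24 h; 100% = carrier-treated control wells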
[4] = HUVEC growth inhibition – cell-based, human, primary screen (AID 575;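 active means viability at or below 30% in both replicate assays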;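 further: 100% = median of untreated cell wells with 0.1% DMSO on each plate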); settings: HUVEC proliferation, CellTiter-Glo luminescence, 72 h; at 10 µM; stronger effect = lower value
[5] = H69AR cell proliferation blockers – human, duplicate replicates, primary screen (AID 580;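 active means viability at or under a set limit in both replicates, limit being median viability minus 3 SD, cut at about 48% in these data, passing the limit was not always enough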;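 further: 100% = mean luminescence of untreated wells and 0% = no signal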); settings: H69AR lung tumor cells viability, ATP luminescence, 72 h; at 10 µM; stronger effect = lower value
[6] = MRP1 drug-resistance reversers in H69AR cells – cell-based, doxorubicin co-treatment, pilot screen (AID 601;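 active means viability loss from added drug above about 55%, and viability with drug at most 40%, in both replicates, limit read from the data, passing the limit was not always enough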); settings: CellTiter-Glo, 72 h, at 10 µM; for differential viability (reversal): stronger effect = higher value
[7] = yeast transport mutant growth inhibition pilot in 384-well plates, post-Golgi transport modulator project (AID 636; in the data active means inhibition above about 31%); settings: absorbance 615 nm, about 18 h, stronger effect = higher value
[8] = growth suppression of yeast trafficking mutant, preliminary HTS, modulators of trafficking downstream of Golgi apparatus project, 1536-format plate, OD 615 nm (AID 637; in the data active means inhibition above about 30%); settings: yeast transport mutant growth, absorbance 615 nm, 18 h; stronger effect = higher value
[9] = S. cerevisiae growth inhibition in permissive medium (OD615), pilot counter-assay for S. cerevisiae lifespan shortening project, permissive growth control (AID 705;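 active means growth inhibition above 25% in both replicates, a cutoff set 3 SD above the mean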); settings: OD615, 24 h, at 10 µM, stronger effect = higher value
[10] = S. cerevisiae growth inhibition in restrictive medium, OD615, pilot screen, restrictive growth control, yeast lifespan reduction project (AID 706;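 active means growth inhibition above a set limit, 3 SD over mean compound inhibition, in both replicates, cut at about 43% in these data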;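 further: modified DeaD lifespan yeast strain shifted to restrictive glucose medium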); settings: OD615, 48 h, at 10 µM, stronger effect = higher value
[11] = doxorubicin toxicity protection in MRP-1 cells – H69AR cells, CellTiter-Glo, duplicate, MRP-1 activator project, pilot screen (AID 807;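 active means viability increase at or above a cutoff of the median across tested compounds plus 3 SD, cut at about 8.5% in these data, passing the limit was not always enough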;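 further: compound pretreatment 18-22 h then 72 h combined with doxorubicin; 0% = doxorubicin alone and 100% = vehicle without doxorubicin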); settings: H69AR viability with doxorubicin, CellTiter-Glo luminescence; at 10 µM; stronger effect = higher value
[12] = viability of HCT116 without oncogenic beta-catenin – human colon tumor cells, pilot screen (AID 823;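 active means cell viability at or below a set limit in both duplicate runs, the limit being the all-compound median minus 4 SD, cut at about 23% in these data, passing the limit was not always enough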;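 further: 0% = wells killed by 20 µM Hyamine and 100% = untreated DMSO cell wells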); settings: HCT116 beta-catenin knockout viability, CellTiter-Glo, 60 h; at 10 µM; stronger effect = lower value
[13] = viability of PTEN-null HCT116 cells – cell-based, HCT116 clonal line, CellTiter-Glo, pilot screen (AID 824;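 active means viability at or below 27.92% in each of two runs, the all-compound median minus 4 SD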;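 further: 0% = 20 µM Hyamine control and 100% = vehicle cell control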); settings: HCT116 PTEN-deleted viability, 60 h, at 10 µM, stronger effect = lower value
[14] = RAM pathway blockade in budding yeast – dse1pr::URA3 reporter, 5-FOA selection, pilot screen (AID 869;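 active means inhibition over a set limit, the all-compound mean plus 3 SD, in both replicate runs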;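 further: 0% = DMSO wells with no growth and 100% = 10 µM 1-NA-PP1 with full growth; RAM network block rescues cells from 5-FOA so hits raise OD615 growth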); settings: S. cerevisiae dse1pr::URA3 5-FOA growth, OD615, 2 d; at 10 µM; stronger effect = higher value; strain carries analog-sensitive mutant Cbk1 kinase
[15] = RAM signaling pathway blockade in yeast – S. cerevisiae, Pdr1DBD-CYC8 efflux-inhibited sensitized strain, primary screen (AID 1298;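 active means RAM network inhibition above 8.4% in each of two replicates, 3 SD over the compound average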;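 further: 0% = DMSO untreated cells without growth and 100% = 10 µM 1-NA-PP1 full growth; higher means more yeast growth rescued from 5-FOA killing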); settings: S. cerevisiae cbk1-as DSE1-URA3 strain, 5-FOA growth OD615, 2 d; at 50 µM; stronger effect = higher value
[16] = H69AR cells + 2 uM doxorubicin, measured here: viability with 2 uM doxorubicin, stronger effect = lower value
[17] = H69AR cells, compound alone cytotoxicity

SMILES	viability [1]	Her2 level [2]	viability [3]	viability [4]	viability [5]	differential viability (reversal) ([6]; H69AR cells + 2 uM doxorubicin)	viability [6, 16]	viability [6, 17]	inhibition [7]	inhibition [8]	growth inhibition [9]	growth inhibition [10]	viability increase [11]	viability [12]	viability [13]	inhibition [14]	RAM network inhibition [15]
Cc1nnc(N2C(=O)C(O)=C(C(=O)c3ccco3)C2c2ccc(F)cc2)s1 (stereo not drawn)	99%	98.5% (inactive)	99% (inactive)	120% (inactive)	99.6% (inactive)	8.77% (inactive)	90.9%	99.6%	-3.46% (inactive)	1.67% (inactive)	-13.9% (inactive)	-28.6% (inactive)	-1.63% (inactive)	106% (inactive)	101% (inactive)	0.21% (inactive)	0.57% (inactive)
Cc1ccc(C)c(S(=O)(=O)n2cnc3ccccc32)c1	96.5%	87.5% (inactive)	96.5% (inactive)	109% (inactive)	99% (inactive)	7.94% (inactive)	91.1%	99%	-0.13% (inactive)	30.2% (active)	-18% (inactive)	-20.2% (inactive)	0.98% (inactive)	95.2% (inactive)	97.6% (inactive)	2.08% (inactive)	2.15% (inactive)
O=C(COc1ccc(=O)n(-c2ccccc2)n1)Nc1ccccc1	96%	95.5% (inactive)	96% (inactive)	102% (inactive)	98.8% (inactive)	6.32% (inactive)	92.4%	98.8%	-4.4% (inactive)	0.82% (inactive)	-1.58% (inactive)	9.99% (inactive)	-1.83% (inactive)	109% (inactive)	98.6% (inactive)	2.81% (inactive)	1.04% (inactive)
Cc1cccc(CN2CCC(CNC(=O)C3CCCN(S(=O)(=O)c4cnc[nH]4)C3)CC2)c1 (stereo not drawn)	98%	95.5% (inactive)	98% (inactive)	98.8% (inactive)	89.8% (inactive)	2.14% (inactive)	87.6%	89.8%	-5.2% (inactive)	-0.66% (inactive)	-0.3% (inactive)	-2.77% (inactive)	0.07% (inactive)	101% (inactive)	106% (inactive)	1.33% (inactive)	4.03% (inactive)
O=C(CCN1C(=O)c2ccccc2C1=O)Nc1ccc(F)cc1	108%	76% (inactive)	108% (inactive)	116% (inactive)	104% (inactive)	12.9% (inactive)	90.6%	104%	-1.95% (inactive)	-7% (inactive)	-8.49% (inactive)	-11.6% (inactive)	3.01% (inactive)	107% (inactive)	110% (inactive)	1.6% (inactive)	-0.26% (inactive)
CCOc1ccc(NC(=O)CN2C(=O)C3CCCN3C2=O)cc1 (stereo not drawn)	85%	106% (inactive)	85% (inactive)	94.6% (inactive)	101% (inactive)	3.86% (inactive)	97.5%	101%	-2.53% (inactive)	3.67% (inactive)	-4.76% (inactive)	-13.8% (inactive)	-0.9% (inactive)	102% (inactive)	97.1% (inactive)	-0.315% (inactive)	2.93% (inactive)
O=C(O)CC(NC(=O)c1ccccc1NC(=O)c1ccccc1)C(=O)O (stereo not drawn)	86.5%	154% (inactive)	86.5% (inactive)	93.5% (inactive)	97.2% (inactive)	6.64% (inactive)	90.5%	97.2%	3.97% (inactive)	35.3% (active)	-0.82% (inactive)	-3.04% (inactive)	-0.74% (inactive)	108% (inactive)	96.5% (inactive)	0.785% (inactive)	0.47% (inactive)
CCOc1ccc(OCCCCN(C)C)cc1	89%	92.5% (inactive)	89% (inactive)	87.2% (inactive)	88.5% (inactive)	1.8% (inactive)	86.7%	88.5%	-0.64% (inactive)	1.5% (inactive)	-10% (inactive)	3.69% (inactive)	-0.48% (inactive)	96.8% (inactive)	93.5% (inactive)	3.26% (inactive)	6.13% (inactive)
CCCN(CCC)CCNC(=O)c1cc2c(=O)n(C)c3ccccc3c2n1C	89%	98.5% (inactive)	89% (inactive)	57.5% (inactive)	77.1% (inactive)	13% (inactive)	64%	77.1%	-2.53% (inactive)	1.67% (inactive)	6.58% (inactive)	1.31% (inactive)	-6.19% (inactive)	69.6% (inactive)	73.4% (inactive)	1.12% (inactive)	0.57% (inactive)
